We go through 28 compounds from PubChem BioAssay.

This test concerns wheat germ agglutinin (Triticum aestivum), Alexa647-labelled. Nature of the test: Alexa647-WGA lectin binding to printed small molecules – biochemical, small-molecule microarray, 635/667 nm fluorescence, artefact control for SMM control-protein annotation, profiling panel (AID 1140).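 Note: score merges 667 nm feature emission with signal to noise over triplicate slides.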 Particulars: WGA-A647 binding, 635 nm fluorescence, higher = more signal.
Turning to `C[C@@H]1ON(c2ccccc2)[C@H](c2ccccc2)[C@H]1C(=O)O`, the composite z-score amounted to 0.607.

Turning to `C[C@]1(C(=O)O)c2ccccc2C(=O)N(Cc2cc(F)cc(C(F)(F)F)c2)[C@H]1c1ccc(CO)cc1`, the composite z-score was 0.0471.

The compound `COCCOC(=O)N1C(=O)[C@@]2(c3cc(C#CCCO)ccc31)[C@H](c1ccccc1OCCO)N1[C@H](c3ccccc3)[C@H](c3ccccc3)OC(=O)[C@H]1[C@@H]2C(N)=O` displayed a composite z-score of 0.246.

For `O=C1[C@H]2C=C(I)[C@H](C[C@@H]2OCCCCCCO)[C@@]12CO2`, the composite z-score is -0.291.

In the case of `C=CCOC(=O)[C@@H]1[C@H]2C(=O)O[C@H](c3ccccc3)[C@H](c3ccccc3)N2[C@H](c2ccc(OCCOC(=O)[C@H]3C[C@H]4C(=O)N[C@@H](CCCCN(C)C)C(=O)N4[C@H]3c3ccc(O)cc3)cc2)[C@@]12C(=O)Nc1ccc(I)cc12`, the composite z-score worked out at 0.538.

As for `O=C(NCc1ccccc1)[C@@H]1c2ccccc2C(=O)N(Cc2cc(C(F)(F)F)cc(C(F)(F)F)c2)[C@H]1c1ccc(CO)cc1`, the composite z-score came to 0.452.

Compound `CCCC[C@H]1C[C@@H]1[C@@H]1N(C(C)=O)[C@H](c2cccc(OC)c2)CC12CC2` showed a composite z-score of 0.133.

In turn, `CCOC(=O)C1=CCC(c2cc3ccccc3[nH]2)N(CCN2CC(C(=O)OCC)=CCC2c2cc3ccccc3[nH]2)C1` (stereo not drawn) registered a composite z-score of 1.

The compound `C=C(CCCC)/C(=C/C[C@H](OC(C)=O)c1cccc(OCCO)c1)c1cnc2ccccc2c1` came in with a composite z-score of 0.324.

On to `CCCN1C(=O)[C@@]2(c3ccc([N+](=O)[O-])cc3)CC(=O)N(CC34CC5CC(CC(C5)C3)C4)[C@@H]2c2ccc(CO)cc21`, for which the composite z-score was -0.0176.

Regarding `COc1ccc(C(O)C2C=CC3C(=O)N(c4ccccc4)C(=O)C3N2Nc2ccc(C#N)cc2)cc1OCc1ccccc1` (stereo not drawn), the composite z-score was 1.15.

Take `CC(C)NC(=O)[C@@]1(c2ccc([N+](=O)[O-])cc2)CC(=O)N(CC23CC4CC(CC(C4)C2)C3)[C@@H]1c1ccc(CO)cc1`: the composite z-score amounted to 0.738.

Regarding `CC1=C([C@H](O)CCc2ccccc2)[C@H](CO)n2c(=O)n(-c3ccccc3)c(=O)n2C1`, the composite z-score is -0.137.

`O=C(NC1CC1)[C@@H]1c2ccccc2C(=O)N(Cc2cc(C(F)(F)F)cc(C(F)(F)F)c2)[C@H]1c1ccc(CO)cc1` had a composite z-score of 0.416.

With `COC(=O)[C@@]1(Cc2ccccc2)N=C(c2ccc(OCCCO)cc2)O[C@H]1c1ccccc1CN=[N+]=[N-]`, the composite z-score was 0.0777.

With `O=C1c2ccccc2[C@@]2(Cc3ccccc3N(Cc3ccccc3)C2=O)[C@H](c2ccc(CO)cc2)N1Cc1ccccc1Cl`, the composite z-score is -0.45.

`CC(C)C[C@H]1NC(=O)C([C@@H](C)OCc2ccccc2)NC(=O)[C@@]23C(=O)N[C@@H](Cc4ccccc4)C2[C@H](C)[C@@]2(C)O[C@H]2C3/C=C/C/C=C\CNC1=O` (stereo partly drawn) yielded a composite z-score of 0.999.

`CC(C)=CCCC(C)=CC(O)C1C=CC2C(=O)NC(=O)C2N1Nc1ccc(Cl)cc1Cl` (stereo not drawn) came in with a composite z-score of 0.863.

For the compound `CCCCC(=C=CC[C@H](O)c1ccc(CO)o1)CCO`, the composite z-score was found to be 0.0416.

The compound `CCOC(=O)C1=CC[C@@H](c2ccccc2)N(S(=O)(=O)c2ccc(C)cc2)[C@H]1c1ccccc1I` returned a composite z-score of 1.01.

In turn, `[N-]=[N+]=Nc1ccccc1[C@@H]1OC(c2ccc(OCCCO)cc2)=N[C@]1(CCS(=O)(=O)c1ccccc1)C(=O)NCC(O)CO` (stereo partly drawn) had a composite z-score of 1.02.

Regarding `N#Cc1ccc(NN2C(C(O)C3CC=CCC3)C=CC3C(=O)N(c4ccccc4)C(=O)C32)cc1` (stereo not drawn), the composite z-score was 1.36.

Regarding `CC(C)C[C@@H]1NC(=O)[C@@]23C(=O)N[C@@H](Cc4ccccc4)C2[C@H](C)[C@@]2(C)O[C@H]2C3/C=C/C/C=C\CNC(=O)CNC1=O` (stereo partly drawn), the composite z-score came out at 0.375.

In turn, `COc1ccc([Si](C)(C)[C@H]2[C@H](CC(=O)N3CCC[C@H]3CO)O[C@@]3(C(=O)N(Cc4ccc(N5CCCCC5=O)cc4)c4ccccc43)[C@@H]2C)cc1` yielded a composite z-score of 0.513.

In turn, `C=CCC(OC(C)=O)[C@@H]1[C@@H](N(Cc2cccc3ccccc23)C(=O)Cc2ccc(OC)cc2)c2cc(OCCCO)ccc2N1C(=O)c1ccc2ccccc2c1` (stereo partly drawn) gave a composite z-score of 0.453.

Consider `NC(=O)NCC#Cc1ccc2c(c1)[C@]1(C(=O)N2)[C@H](c2ccc(OCCO)cc2)N2[C@H](c3ccccc3)[C@H](c3ccccc3)OC(=O)[C@H]2[C@@H]1C(=O)O`, for which the composite z-score stood at 1.22.

Compound `O=C1O[C@H](c2ccccc2)[C@H](c2ccccc2)N2[C@H]1[C@@H](C(=O)N1CCN(c3ncccn3)CC1)[C@]1(C(=O)Nc3ccc(C#CCCO)cc31)[C@H]2c1ccc(O)cc1` had a composite z-score of 0.766.

For `C=C(CCCC)/C(=C/C[C@H](OC(=O)c1ccncc1)c1cccc(OCCO)c1)c1cnc2ccccc2c1`, the composite z-score was determined as 0.851.
